Screens as filed in PubChem BioAssay.
Tb PGK inh = inhibitors of T. brucei phosphoglycerate kinase. P07378. PGK/GAPDH coupled, Kinase-Glo luminescence, 60 min. Potency, µM (doses to about 57.5 µM), hits mostly inhibitors. 0.043% of 380,000 active. AID 602233; note: nearly all actives have a fitted effect of over 60% in size
Target sequence (P07378 whole entry, looked up): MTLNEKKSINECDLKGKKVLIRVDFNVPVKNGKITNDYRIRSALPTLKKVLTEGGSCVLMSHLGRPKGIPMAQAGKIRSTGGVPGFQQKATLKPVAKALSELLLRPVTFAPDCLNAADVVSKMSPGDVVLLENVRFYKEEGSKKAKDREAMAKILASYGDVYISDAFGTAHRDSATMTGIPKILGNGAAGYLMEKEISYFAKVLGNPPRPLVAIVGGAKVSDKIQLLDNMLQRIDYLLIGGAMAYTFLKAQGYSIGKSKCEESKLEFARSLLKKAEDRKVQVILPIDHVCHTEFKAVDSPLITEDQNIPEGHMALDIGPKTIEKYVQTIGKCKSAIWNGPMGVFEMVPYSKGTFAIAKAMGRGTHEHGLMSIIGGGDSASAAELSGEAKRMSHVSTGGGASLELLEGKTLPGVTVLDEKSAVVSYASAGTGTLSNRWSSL
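Recombinant glycosomal PGK reaction used 1,3-bisphosphoglycerate generated in-well by GAPDH (100nM final) in 100mM TEA pH 7.6, 5mM MgCl2, 0.01% Tween-20. After 60 minutes at room temperature, ATP was read by Kinase-Glo Plus luminescence end-point.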
PI4K2A block = blocks human PI4K2A kinase activity. activity change, negative = inhibition, % at 76.9 µM. AID 1346378. purified PI4K2A, ADP-Glo luminescence, 1 h; stronger effect = lower value. Q9BTU6. 0.13% of 420,000 active; in the data active = activity change below about -50%; inconclusive = mostly about -30% to -49%
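Compounds are screened against recombinant PI4K2A using PI as substrate and ATP, the latter dispensed at 300 microM. Reactions run one hour at ambient temperature before ADP-Glo detection; full inhibition defined by wells lacking enzyme.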
Pin1 inh = human Pin1 inhibition; 0.009% of 390,000 active; Pin1 FP peptide displacement, HiFluor488, 10 min; Potency, µM (top dose mostly 115 µM), actives largely listed as inhibitors; active = well fitted inhibition curve with a large enough effect in the polarisation, with a control signal flat, not every such curve was filed as active; inconclusive = small, poorly fitted or top-dose-only effect, or effect the other way, or a change in a side signal; inactive = no such curve, though single readings can be large or run the other way; the % refers to the polarisation
Target sequence (Q13526 whole entry, looked up): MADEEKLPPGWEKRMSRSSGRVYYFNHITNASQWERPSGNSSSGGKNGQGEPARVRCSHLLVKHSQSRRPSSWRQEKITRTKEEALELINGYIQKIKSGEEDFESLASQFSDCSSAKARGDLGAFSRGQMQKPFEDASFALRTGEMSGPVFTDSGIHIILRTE
PI5P4Ka inh = PI5P4K alpha (human) kinase inhibition. PI5P4Kalpha enzyme, ADP-Glo luminescence, 60 min; stronger effect = lower value. AID 652105. max response, %. P48426. 1.2% of 330,000 active; active = max response of -50% or lower; inconclusive = between -30% and -50%; inactive = -30% or higher; note: value at the top dose of about 77 µM
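Single end-point luminescence (ADP-Glo) quantified ADP from PI5P4Kalpha turnover; ATP 5 microM final, 1 h at RT, 0.1% CHAPS and 0.28 mM EGTA in HEPES pH 7.4.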
ADP-Glo counter = ADP-Glo luciferase interference, PI5P4K counter-screen; shares compounds with PI5P4Ka inh; ADP-Glo detection counter-screen, luciferase luminescence, no enzyme; Potency, µM (titrated, usually from 76.9 µM), most hits filed as inhibitors; 1,100 tested, under 10 active
Each line names hits and unclear results; the compound was inactive in the other large screens (follow-up assays come after a bar, where shown). The entries come from a sample that favours hits as a whole. Unless noted, calls come from the whole dose curve; as a rule, active = well fitted curve in the direction sought with a large enough effect; inconclusive = small, poorly fitted or top-dose-only effect, or another doubt; inactive = no such curve, though single readings can be large; an effect the other way counts as inactive or inconclusive.

COc1ccccc1NC(=O)COC(=O)c1cc2c(s1)CCC2	Tb PGK inh inconclusive, PI5P4Ka inh inconclusive
C/C(=N\NC(=O)Cc1cccs1)c1ccco1	none (no result: Tb PGK inh, Pin1 inh, PI5P4Ka inh)
CCCCOc1ccc(S(=O)(=O)NC(=O)C2(C)CCN2C(=O)Cc2ccccc2Cl)cc1 (centres undefined)	none (no result: Tb PGK inh, Pin1 inh)
CSc1ncccc1C(=O)Nc1ccc(OC(F)(F)F)cc1	PI5P4Ka inh -58.3 | ADP-Glo counter inactive
CCN(CC)C(=O)COC(=O)c1cc(-c2ccco2)nc2ccccc12	Pin1 inh inconclusive, PI5P4Ka inh -68.5 | ADP-Glo counter inactive
C[C@H]1CN=C(Nc2ccccc2)N1CC1CCCCC1	none
CCOc1ccc(NC(=O)CN(C)C(=O)c2cc(-c3ccco3)nc3ccccc23)cc1OCC	none
O=C(COC(=O)c1ccc(NS(=O)(=O)c2cccs2)cc1O)Nc1nc2ccccc2s1	PI5P4Ka inh -69.2 | ADP-Glo counter inactive
COc1ccc(C(=O)O/N=C(\C)c2nccs2)cc1	Tb PGK inh inconclusive, PI4K2A block inconclusive, PI5P4Ka inh inconclusive
COc1ccc(-c2nnn(CC(=O)N(CC(=O)NC3CCCC3)c3ccccc3)n2)cc1OC	PI5P4Ka inh -51 | ADP-Glo counter inactive
CC(C)OC(=O)c1c(NS(=O)(=O)c2ccccc2)sc2c1CCCC2	PI5P4Ka inh -63.5 | ADP-Glo counter inactive
COc1ccc(S(=O)(=O)N2CCN(C(=O)c3cc4c(s3)CCC4)CC2)cc1	Tb PGK inh inconclusive, PI4K2A block inconclusive, PI5P4Ka inh -82 (no result: Pin1 inh) | ADP-Glo counter inactive
CC(C(=O)N(C)C1CCS(=O)(=O)C1)N1C(=O)/C(=C/c2ccc(F)cc2)SC1=S (centres undefined)	PI5P4Ka inh inconclusive
Cc1ccc2ccccc2c1C(O)c1ncc(-c2ccccc2F)[nH]1 (centres undefined)	none (no result: Tb PGK inh, Pin1 inh)
O=C(NC1CCCC1)C(c1ccncc1)N(C(=O)c1csnn1)c1ccccc1F (centres undefined)	PI5P4Ka inh -51.6 | ADP-Glo counter inactive
CC(=O)NCCNc1nc(NCC2CC2)nc2cc(-c3ccccc3)sc12	none (no result: Tb PGK inh, Pin1 inh)
O=C(CCSCc1ccccc1Cl)NCCc1ccccc1	none (no result: PI5P4Ka inh)
Cc1nc2nc(NC(=O)c3ccc(Cl)cc3)[nH]n2c(=O)c1Cc1ccccc1	Pin1 inh inconclusive (no result: PI5P4Ka inh)
CC(Nc1nc2ncn(Cc3ccccc3)c2c(=O)[nH]1)C(=O)O (centres undefined)	PI5P4Ka inh -55 | ADP-Glo counter inactive
O=C(NCc1ccco1)c1cccc(Nc2nc3ccc(Br)cc3[nH]2)c1	none
O=C(CCC(=O)N1CCN(c2ccccn2)CC1)c1ccc(Cl)s1	PI5P4Ka inh -55 | ADP-Glo counter inactive
Cc1c(C(=O)N2CCc3ccccc32)oc2ccccc12	none
CCCCc1oc2ccc(NS(C)(=O)=O)cc2c1C(=O)c1ccc(OCCCN(CCCC)CCCC)cc1	none (no result: Tb PGK inh, Pin1 inh, PI5P4Ka inh)
CN(CC(=O)Nc1ccc(F)cc1)C(=O)c1cc(-c2ccco2)nc2ccccc12	Pin1 inh inconclusive, PI5P4Ka inh -66 | ADP-Glo counter inactive
O=c1oc2ccccc2cc1-c1csc(Nc2nc3c(F)cccc3s2)n1	PI5P4Ka inh -55 | ADP-Glo counter inactive
CCC(=O)OC1(C)C(=O)C2=COC(c3ccc(OC)cc3)=CC2=C(Br)C1=O (centres undefined)	Tb PGK inh 20µM, PI4K2A block inconclusive, Pin1 inh inconclusive, PI5P4Ka inh -72 | ADP-Glo counter inactive
COc1cc(NS(=O)(=O)c2ccc(NC(=O)c3cccc(F)c3)cc2)nc(OC)n1	none (no result: PI5P4Ka inh)
CCOC(=O)c1ccc(NC(=O)CCn2ccc(C)n2)cc1	none (no result: PI5P4Ka inh)
COC(=O)Cc1c(C)nc2nc(-c3ccc(C)cc3)[nH]n2c1=O	PI5P4Ka inh -72.4 | ADP-Glo counter inactive
Cc1ccc(-c2csc(NC(=O)c3ccc(Br)cc3)c2C(=O)O)cc1	PI5P4Ka inh -76.7 | ADP-Glo counter inactive
Cc1ccc(CNc2ncnc3ccc(-c4ccoc4C)cc23)o1	none (no result: Tb PGK inh, Pin1 inh, PI5P4Ka inh) | ADP-Glo counter inactive
CC(C)N(CCC(=O)c1ccc2ccccc2c1)Cc1ccccc1	Pin1 inh inconclusive, PI5P4Ka inh -89.0 | ADP-Glo counter inactive
C=CCNC(=S)Nc1c(N)n(C)c(=O)n(C)c1=O	none
Clc1ccc(Cn2cc3c(n2)-c2cc4ccccc4n2C3)cc1	none (no result: Tb PGK inh, PI4K2A block, PI5P4Ka inh)
CCc1cnc2c(c1SCc1cc(OC)cc(OC)c1)c(=O)n(C)c(=O)n2C	none (no result: PI5P4Ka inh)
CCOC(=O)c1c(-c2ccco2)csc1NC(=O)COC(=O)c1cnc(C)cn1	Pin1 inh inconclusive, PI5P4Ka inh -51.2 | ADP-Glo counter inactive
COc1cccc(C(=O)OCC(=O)Nc2sc3c(c2C(N)=O)CCC3)c1O	Pin1 inh inconclusive, PI5P4Ka inh -51 | ADP-Glo counter inactive
CC(C)(C)OC(=O)Cc1nnc(C(C(=O)OCc2ccccc2)c2ccccc2)o1 (centres undefined)	none (no result: Tb PGK inh, PI4K2A block, PI5P4Ka inh)
CN(N)C(=S)NCc1ccccc1	none (no result: PI5P4Ka inh)
O=C(CP(=O)(c1ccccc1)c1ccccc1)Nc1nc2ccc(Cl)cc2s1	none
C/C(=N\O)[C@@H](C)NCC(C)(C)CN[C@H](C)/C(C)=N/O	none (no result: Tb PGK inh, Pin1 inh, PI5P4Ka inh)
O=[N+]([O-])c1ccc2c(c1)S(=O)(=O)C=C2	none (no result: Tb PGK inh, Pin1 inh, PI5P4Ka inh)
CC1(C(=O)NS(=O)(=O)C2CC2)CCN(C(=O)c2ccccc2F)C1 (centres undefined)	PI5P4Ka inh -78.5 (no result: Tb PGK inh, Pin1 inh) | ADP-Glo counter inactive
NC(=O)COc1ccc(-n2cnnn2)cc1	Pin1 inh inconclusive, PI5P4Ka inh -69.6 | ADP-Glo counter inactive
O=C(NCC1CC1)c1ccc(Nc2nc3ccc(Br)cc3[nH]2)cc1	PI5P4Ka inh -56 | ADP-Glo counter inactive
O=c1c2c3c(sc2[nH]c(=S)n1Cc1ccco1)CCC3	Pin1 inh inconclusive, PI5P4Ka inh -58.6 | ADP-Glo counter inactive
CC(=O)N1CCc2cc(S(=O)(=O)Nc3ccc(C)c(C)c3)ccc21	none (no result: Tb PGK inh, PI4K2A block, PI5P4Ka inh)
Cc1oc(-c2ccc3c(c2)OCCO3)cc1C(=O)NCC(=O)O	none
O=C(Nc1ccc(S(=O)(=O)Nc2nccs2)cc1)c1nn(-c2ccc(F)cc2)ccc1=O	Pin1 inh inconclusive, PI5P4Ka inh -70.1 | ADP-Glo counter inactive
c1cc(N2CCOCC2)ccc1-c1ccc2nncn2c1	none (no result: Tb PGK inh, Pin1 inh)
COc1ccc(N2Cc3cccc(C(=O)N4CCN(C(=O)c5ccco5)CC4)c3C2=O)cc1	Pin1 inh inconclusive, PI5P4Ka inh -84 | ADP-Glo counter inactive
Cc1cc(=O)oc2cc(O[C@@H]3SC[C@@H](O)[C@H](O)[C@H]3O)ccc12	none (no result: Tb PGK inh, Pin1 inh, PI5P4Ka inh)
CC(=O)c1ccc(NC(=O)c2noc3c2CCC3)cc1	Pin1 inh inconclusive, PI5P4Ka inh -58 | ADP-Glo counter inactive
CCC(=O)c1ccc(OCC(=O)OCC(=O)N(C)CC(=O)Nc2ccc(F)cc2)cc1	none
COc1cc(/C=C/c2nc3cc(Cl)ccc3c(=O)n2-c2cccc(C(F)(F)F)c2)cc(OC)c1OC	none (no result: PI5P4Ka inh)
